# Results reported in the supplement of paper PMC8728848.
# Only a selection was taken, and the strongest signals are over-represented in it overall.
# B1: Layilin (Mus musculus), Q8C351 (protein)
# chain: MQPGAALQAMLLAVLLAKPRDSKGRLLSASDLDPRGGQLVCRGGTRRPCYKVIYFHDAFQRLNFEEAKETCMEDGGQLVSIETEDEQRLIEKFIENLLASDGDFWIGLKRLEEKQSNNTACQDLYAWTDGSTSQFRNWYVDEPSCGSEVCVVMYHQPSAPPGIGGSYMFQWNDDRCNMKNNFICKYHDDKPSTTPSIWPGGEATEPATPLLPEETQKEDTKETFKERREAALNLAYILIPSIPLFLLLVVTSAVCWVWICRRKREQTDPSTKEQHTIWPTPRQENSPNLDVYNVIRKQSEADLAEPRPDLKNISFRVCSGEAMPDDMSCDYENIAVNPSESGFVTLASMESGFVTNDIYEFSPDRMGRSKESGWVENEIYY
# Assays:
# Assay in all cases: glycan array binding signal (z-score within array); higher = stronger binding
# Settings in all cases: glycan notation: IUPAC condensed, linker removed
# [1] = target: Fuc(a1-2)Gal(b1-3)GalNAc(b1-4)[Neu5Ac(a2-3)]Gal(b1-4)Glc
# How it was run: (§1)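 The binding signal is a Z-score computed within each array and averaged over linkers. Arrays of the same protein sequence at different concentrations or buffers were also averaged together. Data originate from 3228 arrays in the Consortium for Functional Glycomics database, kept only where the protein sequence was available.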
# [2] = target: Fuc(a1-2)Gal(b1-4)[Fuc(a1-3)]GlcNAc(b1-3)GalNAc
# How it was run: as §1
# [3] = target: Fuc(a1-2)[GalNAc(a1-3)]Gal(b1-4)[Fuc(a1-3)]GlcNAc(b1-3)GalNAc
# How it was run: as §1
# [4] = target: Fuc(a1-3)[Gal(b1-4)]GlcNAc(b1-2)Man(a1-3)[Fuc(a1-3)[Gal(b1-4)]GlcNAc(b1-2)Man(a1-6)]Man(b1-4)GlcNAc(b1-4)GlcNAc
# How it was run: as §1
# [5] = target: Fuc(a1-3)[Gal(b1-4)]GlcNAc(b1-2)Man(a1-3)[Fuc(a1-3)[Gal(b1-4)]GlcNAc(b1-2)Man(a1-6)]Man(b1-4)GlcNAc(b1-4)[Fuc(a1-6)]GlcNAc
# How it was run: as §1
# Gal(a1-3)Gal(b1-3)GlcNAc = target: Gal(a1-3)Gal(b1-3)GlcNAc
# How it was run: as §1
# [6] = target: Gal(a1-4)Gal(b1-4)GlcNAc(b1-3)Gal(b1-4)Glc
# How it was run: as §1
# [7] = target: Gal(b1-3)GlcNAc(b1-3)Gal(b1-4)GlcNAc(b1-6)[Gal(b1-3)GlcNAc(b1-3)]Gal(b1-4)Glc
# How it was run: as §1
# [8] = target: Gal(b1-3)[Fuc(a1-4)]GlcNAc(b1-2)Man(a1-3)[Gal(b1-3)[Fuc(a1-4)]GlcNAc(b1-2)Man(a1-6)]Man(b1-4)GlcNAc(b1-4)[Fuc(a1-6)]GlcNAc
# How it was run: as §1
# [9] = target: Gal(b1-4)GlcNAc(b1-2)Man(a1-3)Man(b1-4)GlcNAc(b1-4)GlcNAc
# How it was run: as §1
# [10] = target: Gal(b1-4)GlcNAc(b1-2)Man(a1-3)[Gal(b1-4)GlcNAc(b1-2)Man(a1-6)]Man(b1-4)GlcNAc(b1-4)GlcNAc
# How it was run: as §1
# [11] = target: Gal(b1-4)GlcNAc(b1-2)Man(a1-6)Man(b1-4)GlcNAc(b1-4)GlcNAc
# How it was run: as §1
# [12] = target: Gal(b1-4)GlcNAc(b1-2)[Gal(b1-4)GlcNAc(b1-6)]Man(a1-6)[GlcNAc(b1-4)][Gal(b1-4)GlcNAc(b1-2)Man(a1-3)]Man(b1-4)GlcNAc(b1-4)GlcNAc
# How it was run: as §1
# Gal3S(b1-4)GlcNAc6S = target: Gal3S(b1-4)GlcNAc6S
# How it was run: as §1
# Gal3S6S(b1-4)GlcNAc = target: Gal3S6S(b1-4)GlcNAc
# How it was run: as §1
# Gal6S(b1-3)GlcNAc = target: Gal6S(b1-3)GlcNAc
# How it was run: as §1
# GalNAc(b1-3)GalNAc = target: GalNAc(b1-3)GalNAc
# How it was run: as §1
# [13] = target: Glc(a1-4)Glc(a1-4)Glc(a1-4)Glc
# How it was run: as §1
# [14] = target: GlcNAc(a1-4)Gal(b1-4)GalNAc
# How it was run: as §1
# [15] = target: GlcNAc(a1-4)Gal(b1-4)GlcNAc(b1-3)Gal(b1-4)GlcNAc
# How it was run: as §1
# [16] = target: GlcNAc(b1-3)Gal(b1-3)GalNAc
# How it was run: as §1
# [17] = target: GlcNAc(b1-3)Gal(b1-4)GlcNAc(b1-3)Gal(b1-4)GlcNAc
# How it was run: as §1
# GlcNAc(b1-3)Man = target: GlcNAc(b1-3)Man
# How it was run: as §1
# Kdn(a2-3)Gal(b1-3)GlcNAc = target: Kdn(a2-3)Gal(b1-3)GlcNAc
# How it was run: as §1
# [18] = target: Man(a1-2)Man(a1-3)[Man(a1-2)Man(a1-6)]Man(a1-6)[Man(a1-2)Man(a1-2)Man(a1-3)]Man(b1-4)GlcNAc(b1-4)GlcNAc
# How it was run: as §1
# [19] = target: Neu5Ac(a2-3)Gal(b1-4)GlcNAc(b1-3)Gal
# How it was run: as §1
# [20] = target: Neu5Ac(a2-3)Gal(b1-4)GlcNAc(b1-3)Gal(b1-4)[Fuc(a1-3)]GlcNAc
# How it was run: as §1
# [21] = target: Neu5Ac(a2-3)Gal(b1-4)[Fuc(a1-3)]GlcNAc(b1-3)Gal(b1-4)GlcNAc
# How it was run: as §1
# [22] = target: Neu5Ac(a2-3)Gal(b1-4)[Fuc(a1-3)]GlcNAc(b1-3)Gal(b1-4)[Fuc(a1-3)]GlcNAc(b1-3)Gal(b1-4)[Fuc(a1-3)]GlcNAc
# How it was run: as §1
# [23] = target: Neu5Ac(a2-3)Gal(b1-4)[Fuc(a1-3)]GlcNAc(b1-3)GalNAc
# How it was run: as §1
# [24] = target: Neu5Ac(a2-3)Gal(b1-4)[Fuc(a1-3)]GlcNAc(b1-6)[Gal(b1-3)]GalNAc
# How it was run: as §1
# [25] = target: Neu5Ac(a2-3)Gal6S(b1-4)[Fuc(a1-3)]GlcNAc
# How it was run: as §1
# [26] = target: Neu5Ac(a2-3)[GalNAc(b1-4)]Gal(b1-4)GlcNAc(b1-3)GalNAc
# How it was run: as §1
# Neu5Ac(a2-6)Gal(b1-4)Glc = target: Neu5Ac(a2-6)Gal(b1-4)Glc
# How it was run: as §1
# [27] = target: Neu5Ac(a2-6)Gal(b1-4)GlcNAc(b1-2)Man(a1-3)[GlcNAc(b1-2)Man(b1-4)GlcNAc(b1-2)Man(a1-6)]Man(b1-4)GlcNAc(b1-4)GlcNAc
# How it was run: as §1
# [28] = target: Neu5Ac(a2-6)Gal(b1-4)GlcNAc(b1-2)Man(a1-6)Man(b1-4)GlcNAc(b1-4)GlcNAc
# How it was run: as §1
# Neu5Ac(a2-6)GalNAc = target: Neu5Ac(a2-6)GalNAc
# How it was run: as §1
# [29] = target: Neu5Ac(a2-6)GlcNAc(b1-4)GlcNAc(b1-4)GlcNAc
# How it was run: as §1
# [30] = target: Neu5Gc(a2-3)Gal(b1-3)GlcNAc
# How it was run: as §1
binder,measurement,setting,value
B1,glycan array binding signal (z-score),[1],-0.101
same,glycan array binding signal (z-score),[2],4.74
same,glycan array binding signal (z-score),[3],2.16
same,glycan array binding signal (z-score),[4],-0.753
same,glycan array binding signal (z-score),[5],1.43
same,glycan array binding signal (z-score),Gal(a1-3)Gal(b1-3)GlcNAc,-0.17
same,glycan array binding signal (z-score),[6],3.88
same,glycan array binding signal (z-score),[7],-0.423
same,glycan array binding signal (z-score),[8],7.71
same,glycan array binding signal (z-score),[9],-0.41
same,glycan array binding signal (z-score),[10],-0.504
same,glycan array binding signal (z-score),[11],-0.753
same,glycan array binding signal (z-score),[12],-0.619
same,glycan array binding signal (z-score),Gal3S(b1-4)GlcNAc6S,-0.103
same,glycan array binding signal (z-score),Gal3S6S(b1-4)GlcNAc,-0.561
same,glycan array binding signal (z-score),Gal6S(b1-3)GlcNAc,-0.243
same,glycan array binding signal (z-score),GalNAc(b1-3)GalNAc,-0.932
same,glycan array binding signal (z-score),[13],-0.492
same,glycan array binding signal (z-score),[14],-1.4
same,glycan array binding signal (z-score),[15],5.27
same,glycan array binding signal (z-score),[16],3.53
same,glycan array binding signal (z-score),[17],3.11
same,glycan array binding signal (z-score),GlcNAc(b1-3)Man,0.015
same,glycan array binding signal (z-score),Kdn(a2-3)Gal(b1-3)GlcNAc,-0.719
same,glycan array binding signal (z-score),[18],0.181
same,glycan array binding signal (z-score),[19],0.955
same,glycan array binding signal (z-score),[20],0.119
same,glycan array binding signal (z-score),[21],-0.212
same,glycan array binding signal (z-score),[22],2.92
same,glycan array binding signal (z-score),[23],1.82
same,glycan array binding signal (z-score),[24],4.15
same,glycan array binding signal (z-score),[25],-0.666
same,glycan array binding signal (z-score),[26],0.49
same,glycan array binding signal (z-score),Neu5Ac(a2-6)Gal(b1-4)Glc,0.086
same,glycan array binding signal (z-score),[27],1.47
same,glycan array binding signal (z-score),[28],-0.392
same,glycan array binding signal (z-score),Neu5Ac(a2-6)GalNAc,-0.757
same,glycan array binding signal (z-score),[29],0.077
same,glycan array binding signal (z-score),[30],0.013
